Source: paper PMC5540273 (PLoS ONE, 2017)

These compounds were tested on FLT4. Conditions: concentration: 1 μM,replicates: in singlicate; n = 1.
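Also: KINOMEscan kinase panel screen.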

| SMILES | %Inh [%] |
| --- | --- |
| C=CC(=O)Nc1cc2c(Nc3ccc(F)c(Cl)c3)ncnc2cc1OCCCN1CCOCC1 [GW781483] | 0 |
| CC(C)Nc1cc(-c2ccc3c(N)n[nH]c3c2)nc(N)n1 [GSK2221681] | 14 |
| COc1ccc(C[C@@H](CN)NC(=O)c2cc(Br)c(-c3ccnc4[nH]ccc34)s2)cc1.Cl.Cl [GSK1389063] | 73 |
| Cc1occc1-c1nc(N)c(OC[C@@H](N)Cc2c[nH]c3ccccc23)cc1-c1cc2c(C)n[nH]c2cn1 [GSK1660450] | 25 |
| Cc1ccc2c(-c3ccncc3)c(-c3ccc(F)cc3)nn2c1.Cl [GW461484] | 0 |
| O=C(NCCCN1CCOC1=O)c1cnc(NCc2cc(Cl)ccc2Cl)nc1NC1CCCC1 | 5 |
| Cc1n[nH]c2ccc(-c3cc(OC[C@@H](N)Cc4ccccc4)cnc3-c3ccoc3)cc12.O=C(O)C(F)(F)F.O=C(O)C(F)(F)F [GSK507358] | 5 |
| Cc1cc2cn[nH]c2cc1-c1cccc2c(N)c(C(N)=O)nnc12 | 2 |
| NC(=O)c1cc(-c2ccccc2)cc2c(C3CCNCC3)c[nH]c12 [GSK301362] | 12 |
| Cc1ccc(-n2nc(C(C)(C)C)cc2NC(=O)Nc2ccc(OCCN3CCOCC3)c3ccccc23)cc1 [GW839464] | 58 |
| CC(C)N1C(=O)Cc2cc(Nc3ncc(C(F)(F)F)c(NCc4cccc(S(C)(=O)=O)c4)n3)ccc21 | 89 |
| O=C(NCCNc1ccnc(NCc2ccc(F)cc2)n1)c1cc2ccccc2s1 [GSK1379944] | 1 |
